Test results: PubChem BioAssay AID1220 (Sanford-Burnham Center for Chemical Genomics, 2008)
The whole screen tested about 190,000 compounds, of which about 1,300 (0.68%) were called active. For the sample, actives were picked, then their nearest neighbours and some compounds at random. Unmarked numbers belong to inactive results. Rule as the data show it: active = inhibition above about 50%; inactive = the rest.

Each compound was assayed against Mannose-6-phosphate isomerase (Homo sapiens) (UniProt P34949) (assay: MPI inhibition at elevated mannose 6-phosphate – biochemical, fluorescence intensity, high mannose 6-phosphate, primary screen (AID 1220)). Conditions: recombinant PMI enzyme, coupled fluorescence intensity; at 20 µM; hits give high values.
Chain of Mannose-6-phosphate isomerase (Homo sapiens) (P34949 whole entry, looked up): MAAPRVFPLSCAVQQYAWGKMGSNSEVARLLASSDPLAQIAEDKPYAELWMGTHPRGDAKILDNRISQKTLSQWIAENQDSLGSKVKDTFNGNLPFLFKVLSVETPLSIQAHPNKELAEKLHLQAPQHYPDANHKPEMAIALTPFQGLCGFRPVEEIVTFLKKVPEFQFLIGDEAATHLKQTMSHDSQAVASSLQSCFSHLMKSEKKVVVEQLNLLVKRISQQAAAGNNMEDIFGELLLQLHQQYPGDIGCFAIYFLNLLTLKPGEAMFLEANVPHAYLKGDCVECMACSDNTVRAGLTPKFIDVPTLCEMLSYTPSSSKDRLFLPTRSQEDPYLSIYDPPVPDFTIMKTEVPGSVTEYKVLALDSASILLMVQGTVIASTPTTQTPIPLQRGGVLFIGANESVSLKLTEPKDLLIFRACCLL
With CCCCC(=O)Nc1ccc(NC(=S)NC(=O)c2cccs2)cc1OC the inhibition was 14.4%. With Oc1ccc(Cn2ccnc2)c2cccnc12 the inhibition was 7.4%. With COc1ccc(N2C(=O)N(Cc3cccc(F)c3)c3ccccc3S2(=O)=O)cc1 the inhibition was 0.3%. For Cc1cccc(N=C2NC(=O)c3cc([N+](=O)[O-])ccc32)c1, the inhibition was 0.2%. CCN1CCN(c2cc(C)c3cc(NC(=S)N4CCN(c5ccccc5)CC4)ccc3n2)CC1 gave an inhibition of 28.1%. For CCOc1cc(N2CCOCC2)c(OCC)cc1NC(=O)c1ccc(S(C)(=O)=O)cc1, the inhibition was 54.7% (active). In the case of CC1(C)Oc2cc(N)c([N+](=O)[O-])cc2O1, the inhibition is reported as 28.1%. O=C(O)c1ccc2c(c1)CCC2 gave an inhibition of 0.1%. For CNC(=O)CSc1nc(N)c2c3c(sc2n1)CCC3, the inhibition was 7.8%. CC(C)(C=O)C1=CC(=O)c2ccccc2C1=O gave an inhibition of 12.2%. In the case of O=S(=O)(c1ccccc1)N1CCN=C1SCc1ccc(Cl)cc1, the inhibition is reported as 51.5% (active). CCN(CC(=O)Nc1cccc(C(C)=O)c1)S(=O)(=O)c1ccc(C)cc1 gave an inhibition of -6.4%. For COCCCn1c(=N)c(C(=O)NCC2CCCO2)cc2c(=O)n3ccccc3nc21 (configuration not stated), the inhibition was 5.1%. CC(=O)c1cc2c(cc1NC(=O)CCc1ccccc1)OCO2 gave an inhibition of 0.5%. With CC1(C)Oc2ccc(C(=O)N3CCCCC3)cc2N(CC(=O)NCc2ccccc2)C1=O the inhibition was 107% (active). With COc1cc(N)cc(NC(=O)c2ccncc2)c1 the inhibition was 50.4% (active). COc1cc(CNc2ccc(N3CCN(C(C)=O)CC3)cc2)ccc1OCc1ccccc1 gave an inhibition of 38.7%. Compound Fc1ccc(/C=N/N2CCOCC2)c(F)c1 has an inhibition of 8.8%. In the case of COc1ccc(C(=O)N2CCN(Cc3ccccc3C)CC2)cc1OC, the inhibition is reported as -3.6%. Compound Cc1c(Cl)sn(-c2ccc(Cl)cc2)c1=O has an inhibition of -4.6%. Cc1ccc(OCCC(=O)Nc2ccc(C)c(F)c2)cc1 gave an inhibition of 16.2%. Compound CCOc1ccccc1NC(=O)C1CCN(S(=O)(=O)c2c(C)noc2C)CC1 has an inhibition of 2.7%. In the case of COc1ccc2[nH]c(=O)c(CN(Cc3cccs3)C(=S)Nc3cccc(C)c3)cc2c1, the inhibition is reported as 5%. CCCc1nc(N)c(C#N)c(N)c1C#N showed an inhibition of 3.2%. Work on O=[N+]([O-])c1ccccc1S(=O)(=O)N1CCN(Cc2ccsc2)CC1 yielded an inhibition of 7.8%. With COc1ccc(CC(=O)Nc2ccccc2N2CCOCC2)cc1OC the inhibition was -2.2%. Work on Cc1ccc(Cc2cnc(NC(=O)/C(C#N)=C/c3ccc(-c4ccccc4[N+](=O)[O-])o3)s2)cc1 yielded an inhibition of 30.3%. Cn1ccc2c([N+](=O)[O-])cccc2c1=O gave an inhibition of 23.6%. Cc1cccc(N2CSC3=C(C#N)C(c4ccc(C)o4)CC(=O)N3C2)c1 (configuration not stated) was tested, and the inhibition was -1.2%. With COc1cc(OC)c(/C=N/NC(=O)c2ccncc2)cc1Br the inhibition was -19.4%. Compound COc1cccc(C2NC(=O)c3ccccc3O2)c1OCc1ccccc1F (configuration not stated) has an inhibition of 19%. For COc1cccc(NC(=S)N(Cc2ccc(Cl)cc2)Cc2ccc(C(=O)O)cc2)c1, the inhibition was -30.6%. Cc1ccc(C2N(C)c3ccccc3-c3nc4ccccc4n32)o1 (configuration not stated) gave an inhibition of 3.8%. COC(=O)c1cc(COc2ccc3oc(C)c(C(=O)OC(C)C)c3c2)c(C)o1 gave an inhibition of -0.3%. For CC(=O)Nc1ccc(S(=O)(=O)N2CCN(C(=O)N3CCOCC3)CC2)cc1, the inhibition was 1.8%. Oc1c(Cl)cc(Cl)cc1C=Nc1ccc(Br)cc1 gave an inhibition of 17.7%. Compound O=C1NC(Cc2ccccc2)C(=O)N1Cc1cc([N+](=O)[O-])cc2c1OCOC2 (configuration not stated) has an inhibition of -4.9%. For CCc1ccc(N2CSC3=C(C#N)C(c4cccs4)CC(=O)N3C2)cc1 (configuration not stated), the inhibition was -68.6%. Work on COc1ccc(-c2nc(NC(=O)Cn3c(=O)oc4ccccc43)sc2C)cc1 yielded an inhibition of 16.1%. In the case of Oc1ccc(NCc2ccccc2OCc2ccccc2)cc1, the inhibition is reported as 47.7%. O=C(COS(=O)c1ccccc1)Nc1cc(Cl)ccc1N1CCOCC1 (configuration not stated) was tested, and the inhibition was 8.4%. COc1ccc(Br)cc1C1CC(=O)N2CN(C)CSC2=C1C#N (configuration not stated) was tested, and the inhibition was 51.8% (active). CC1(C)CC(=O)C2=C(C1)OC(N)=C(C#N)C21CCN(C(=O)OCc2ccccc2)CC1 showed an inhibition of 4.4%. With O=C(NCc1ccccc1)C1=C[C@@H](c2ccc(Br)cc2)C[C@@H](OCCCCO)O1 the inhibition was 60.5% (active). For CCOC(=O)c1cnc2ccc(OCC)cc2c1NCc1cccnc1, the inhibition was 62.8% (active). Compound CCOC(=O)c1sc(NC(C)=O)c(C(=O)OCC)c1C has an inhibition of 7.7%. For CCOC(=O)c1sc(-c2ccc(OC)cc2)cc1NC(C)=O, the inhibition was -4.9%. COc1ccc(CCNC(=O)c2ccc(SC)cc2OC)cc1 was tested, and the inhibition was -1.4%. CCOC(=O)C(Cc1ccccc1)c1ccnc2nc(N)nn12 (configuration not stated) was tested, and the inhibition was -9.3%. In the case of CC(=O)NCCc1ccc(S(=O)(=O)N2CCOCC2)cc1, the inhibition is reported as -2.7%. CC(=O)N1CCCN(Cc2cn(-c3ccc(C)cc3)nc2-c2cccc(C)c2)CC1 showed an inhibition of 9.1%. For Nc1ccc2oc(-c3cccc4ccccc34)nc2c1, the inhibition was 45.3%. Compound CC(=C/c1ccco1)/C=N/NC(=O)CSc1nnc(SCc2ccc(C)cc2)s1 has an inhibition of 49.4%. COc1cc(/C=N/S(=O)(=O)CCc2ccccc2)cc(OC)c1O was tested, and the inhibition was 61.1% (active). Cc1ccccc1CSCC(=O)c1c(N)n(C)c(=O)n(C)c1=O showed an inhibition of 6.8%. With Cn1c(/C(C#N)=C/c2cccc(O)c2)nc2ccccc21 the inhibition was 6.4%. COCCCNCC1C(Oc2ccc(Cl)cc2)C(=O)N1c1ccccc1C (configuration not stated) showed an inhibition of -5.6%. Compound CCCc1n(CC)c2ccccc2[n+]1CC(O)COC1CCCCC1 (configuration not stated) has an inhibition of -2.9%. For CCOC(=O)c1c(C)oc2c1c(C=NCc1ccccn1)c(O)c1ccccc12, the inhibition was 32.6%. For CO[C@H]1C=CO[C@@]2(C)Oc3c(C)c(O)c4c(O)c(c(C=NN5CCN(C6CCCC6)CC5)c(O)c4c3C2=O)NC(=O)C(C)=CC=C[C@H](C)[C@H](O)[C@@H](C)[C@@H](O)[C@@H](C)[C@H](OC(C)=O)[C@@H]1C, the inhibition was 73.8% (active). Compound O=c1[nH]c2ccccc2c2ccccc12 has an inhibition of 3.6%. In the case of COc1cc(C2Nc3ccc4ncccc4c3C3=C2C(=O)CCC3)cc(OC)c1O (configuration not stated), the inhibition is reported as 42.6%. Work on CCCn1c(=O)c2ccccc2n2c(SCC(=O)Nc3cc(C)on3)nnc12 yielded an inhibition of 0%. In the case of CCOc1ccccc1N1CC(C(=O)Nc2ccc3c(c2)OCCO3)CC1=O (configuration not stated), the inhibition is reported as 1.4%. Work on Cc1ccc(NC(=O)C(Nc2ccccc2)c2ccccc2)cc1 (configuration not stated) yielded an inhibition of 1.5%. CCCn1nnc(NC(=O)c2ccc(OCC)c(Cl)c2)n1 was tested, and the inhibition was 2%. O=C(Nc1ccccc1)C1=C[C@@H](c2coc3ccccc3c2=O)C[C@@H](OCCCCO)O1 was tested, and the inhibition was 10.1%. Work on COC(=O)c1oc2ccc(OC)cc2c1N yielded an inhibition of -2.9%. For C=CCn1c(COc2ccccc2F)nnc1SCC(=O)NC(=O)NCc1ccco1, the inhibition was -4%. For c1ccc(CCn2nnnc2C(c2cccnc2)N2CCN(c3nc4ccccc4s3)CC2)cc1 (configuration not stated), the inhibition was 15.2%. For CC1=CC(=O)C=C(C)C1=NOc1ccccc1[N+](=O)[O-], the inhibition was 54.8% (active). Work on O=C(O)c1ccc(NS(=O)(=O)c2ccc3c(c2)C(=O)c2ccccc2C3=O)cc1 yielded an inhibition of 2.7%. For COC(=O)C1=C(C)N(C)C(=O)NC1c1ccc(O)c(Cl)c1 (configuration not stated), the inhibition was 3.8%. For CC(C)c1ccc(OC(=O)NCCO)cc1, the inhibition was 9.1%. For O=C1/C(=C/c2ccco2)SC(=S)N1C1CCS(=O)(=O)C1 (configuration not stated), the inhibition was 54.7% (active). In the case of Cc1c(C)c2ccc(OS(C)(=O)=O)c(C)c2oc1=O, the inhibition is reported as -10.6%. Compound O=C(Oc1ccc(/C=N/NC(=O)c2ccccc2O)cc1)c1ccccc1 has an inhibition of -12.7%. For O=C1C=C(Nc2ccccc2)c2ccccc2C1=O, the inhibition was 64.6% (active). In the case of COc1cccc(CN2CCN(Cc3cc(OC)c(OC)cc3[N+](=O)[O-])CC2)c1, the inhibition is reported as 53.2% (active). In the case of COCCCNC(=O)c1cc(C(=O)c2c(-c3c(Cl)cccc3Cl)noc2C)c[nH]1, the inhibition is reported as -2.4%. O=C(CSc1nnc(-c2ccco2)o1)NC1CCCCCC1 was tested, and the inhibition was -4.7%. COc1cc2c(cc1OC)CN(Cc1cc(OC)c(O)c(OC)c1)CC2 was tested, and the inhibition was 69.5% (active). Work on CC(C)(C)c1nn(-c2ccccc2)c2nc(Cl)c(C=O)cc12 yielded an inhibition of -0.4%. In the case of Fc1ccc(NC(=S)N/N=C/c2ccc(F)c(F)c2)c(F)c1, the inhibition is reported as -6.4%. COC(=O)COc1ccc(S(=O)(=O)NCc2cccnc2)cc1 showed an inhibition of 4.3%. O=C(COC(=O)CCc1ccccc1)Nc1cc(S(=O)(=O)N2CCOCC2)ccc1N1CCCC1 was tested, and the inhibition was 7.1%. Compound C=CCn1c(Cc2ccc(OC)cc2)nnc1SCC(=O)NCCc1ccccc1 has an inhibition of -0.7%. Compound COc1ccc2[nH]c(=O)c(CN(CCO)C(=O)NCc3ccccc3)cc2c1 has an inhibition of 3.9%. Work on Cc1ccc(Nc2nnc(SCc3cc(=O)n4ccsc4n3)s2)c(C)c1 yielded an inhibition of 8.6%. In the case of COc1ccc(CCNC(=O)C(=O)NCC2OCCN2S(=O)(=O)c2ccc(Br)cc2)cc1OC (configuration not stated), the inhibition is reported as -12.7%. For NC(=O)C1=C[C@@H](c2ccc(Br)cc2)C[C@@H](OCc2ccc(CO)cc2)O1, the inhibition was 27.4%. In the case of Cc1c(Cl)c(C(=O)Nc2nc3ccccc3n2CCN2CCCCC2)nn1C, the inhibition is reported as 55.1% (active). For O=[N+]([O-])c1ccccc1S(=O)(=O)N1CCN(Cc2cc3c(cc2O)OCO3)CC1, the inhibition was 59.2% (active). With C=CCn1c(NS(=O)(=O)c2ccccc2)c(S(=O)(=O)c2ccc(C)cc2)c2nc3ccccc3nc21 the inhibition was 52.4% (active). In the case of CCCS(=O)(=O)C(=C(Nc1ccccc1)Nc1ccccc1)S(=O)(=O)CCC, the inhibition is reported as -4.7%. Compound CCCC(=O)NCCc1nc2ccccc2n1CC(=O)c1ccccc1 has an inhibition of 4.9%. Work on O=C(Nc1ccc2c(c1)OCCO2)c1ccc(Br)s1 yielded an inhibition of -2.3%.
